Assay results from PubChem BioAssay AID651828 (ICCB-Longwood Screening Facility, Harvard Medical School, 2012).
Where “and” joins values, the source holds several entries; their conditions need not be identical. Equal entries are not always repeated. The whole screen tested about 20,000 compounds, of which about 25 (0.1%) were called active. No stated cut-off is given here; in the data, active means % bound below about 75%; inactive means the rest. The entries come from a sample that favours actives as a whole.

target: Nucleoprotein (Rift valley fever virus (strain ZH-548 M12)) (UniProt P21700); assay: inhibitors of RVFV nucleoprotein–RNA binding, primary screen, biochemical, fluorescence polarization (AID 651828); settings: RVFV N-RNA binding, hits give low values, concentration not given here
Sequence (P21700 whole entry, looked up): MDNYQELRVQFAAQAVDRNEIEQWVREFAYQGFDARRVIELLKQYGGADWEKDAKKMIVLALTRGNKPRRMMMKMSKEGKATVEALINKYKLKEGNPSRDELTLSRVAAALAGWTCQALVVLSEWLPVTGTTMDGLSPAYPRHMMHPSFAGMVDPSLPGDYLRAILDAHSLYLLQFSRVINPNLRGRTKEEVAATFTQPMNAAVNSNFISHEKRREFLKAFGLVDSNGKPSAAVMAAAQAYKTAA

Structure (SMILES) | % bound
S=C(c1ccccn1)N1CCN(C(=S)c2ccccn2)CC1 | 96.1% (inactive)
O=C(NCCc1ccccc1)Nc1ccccc1 | 108% (inactive)
CS(=O)(=O)NCC(c1cccs1)N1CCc2ccccc21 (stereo not drawn) | 95.9% (inactive)
CN(C)C(C#N)c1cn(C)c2ccccc12 (stereo not drawn) | 94.2% (inactive)
O=C(c1ccc(Br)o1)n1cnc2ccccc21 | 104% (inactive)
Cc1onc(-c2ccccc2Cl)c1C(=O)N(Cc1nc(-c2ccccc2)no1)C(C)C | 89% (inactive)
CCOc1ccc(C(=O)Nc2cccc(-c3ccc4nncn4n3)c2)cc1 | 107% (inactive)
COCC(=O)N1CCN(c2ccccn2)CC1 | 87.2% (inactive)
CC(Cn1cnc2ccccc21)C(=O)N/N=C/c1ccccc1 (stereo not drawn) | 98.5% (inactive)
CC(C)=N/N=C1/NC(=O)C(CC(=O)Nc2cccc3ccccc23)S1 (stereo not drawn) | 96.1% (inactive)
CP(=O)(O)CN1CCN(CP(C)(=O)O)CC1 | 93% (inactive)
COc1ccc(C(=O)c2cnc3ccccn23)cc1Cl | 96.7% (inactive)
COCn1c(=O)[nH]c2ccccc21 | 91.1% (inactive)
COc1cc(C2c3c(oc4ccccc4c3=O)C(=O)N2CCCOC(C)C)cc(Br)c1O (stereo not drawn) | 97.6% (inactive)
COc1ccc(N2CCN(C(C)=C3C(=O)c4ccccc4C3=O)CC2)cc1 | 96.4% (inactive)
Cc1cc(C)c2c(N)c(-c3n[nH]c(=S)n3C)sc2n1 | 98.2% (inactive)
CC(C)NC(=O)C(C)Oc1ccc(S(N)(=O)=O)cc1 (stereo not drawn) | 96.3% (inactive)
CN(C)S(=O)(=O)c1ccc(C(=O)Nc2nnc(C3CC3)o2)cc1 | 107% (inactive)
COc1ccc(N2CC(NC(=O)NCC3CCCO3)CC2=O)cc1OC (stereo not drawn) | 110% (inactive)
CNC(C)c1ccc(OC)c(OC)c1 (stereo not drawn) | 91% (inactive)
CN(C)c1ccc(/C=C2\SC(=Nc3ccccc3)N(CCO)C2=O)cc1 | 92.8% (inactive)
CNC(=S)N/N=C/c1cccnc1 | 96.3% (inactive)
Cc1cc(=O)[nH]c(Nc2ccc(O)cc2)n1 | 96.9% (inactive)

Structure (SMILES) | % bound
CCc1ccc(NC(=O)C(CC)CC)cc1 | 97.6% (inactive)
O=S(=O)(c1ccccc1)c1ccc(I)cc1 | 96.7% (inactive)
Cc1ccc(NC(=O)Nc2c(C)noc2-c2ccc(C(F)(F)F)cc2)cc1 | 97.4% (inactive)
CC12CCC(O)CC1=CCC1C2CCC2(C)/C(=N/N)CCC12 (stereo not drawn) | 94% (inactive)
CCOC(=O)c1cn[nH]c1NC(=S)Nc1ccccc1 | 98.6% (inactive)
CC(C)(C)c1ccc(CSc2nc3c(c(=O)[nH]2)CCC3)cc1 | 91% (inactive)
CCNC(=O)N1c2ccccc2Sc2ccccc21 | 93.8% (inactive)
O=S(=O)(c1ccccc1)N1CCn2cccc2C1c1ccccc1 (stereo not drawn) | 99.1% (inactive)
CNS(=O)(=O)c1ccc(NC(=O)C2CC3C=CC2C3)cc1 (stereo not drawn) | 99.1% (inactive)
Cc1ccccc1C(=O)Nc1cccc(N(C)C)c1 | 99.1% (inactive)
CN1CCC(N(C)C(=O)Nc2c[nH]c3ccccc23)CC1 | 96.9% (inactive)
CNC(=O)O/N=C/c1nn(C)cc1Br | 94.8% (inactive)
N#Cc1c(NC(=S)NC(=O)c2ccco2)sc2c1CCCC2 | 97.3% (inactive)
O=C(C1CCCN(S(=O)(=O)c2ccccc2)C1)N1CCN(c2ccc(F)cc2)CC1 (stereo not drawn) | 102% (inactive)
c1ccc2c(c1)OC1OC2Oc2ccccc21 | 98.8% (inactive)
O=C(Nc1cccc(Nc2nccc(Nc3cccc(C(F)(F)F)c3)n2)c1)C1CC1 | 112% (inactive) and 103% (inactive)
CSc1sc(C(=O)NC(=O)NCc2cccnc2)c(C)c1-c1ccon1 | 93.2% (inactive)
O=C1C=C(Nc2ccccc2)C(=O)N1Cc1ccccc1 | 102% (inactive)
Nc1cc(-c2ccccc2)[nH]n1 | 94.5% (inactive)
Cc1cc(NN)nc(-c2ccccc2O)n1 | 91.2% (inactive)
CC1(C)C(=O)C2(C(=O)Nc3cccc(C(F)(F)F)c3)CCC1C2 (stereo not drawn) | 98.6% (inactive)
CC(C)CN1C(=O)C=CC1=O | 86.4% (inactive)
CCOC(=O)Nc1sccc1C(N)=O | 96.8% (inactive)

Structure (SMILES) | % bound
CN1CCN(C(=O)c2ccccc2NC(=O)c2ccc(Cl)cc2)CC1 | 100% (inactive)
O=C1CC2(CCCC2)C(=O)N1c1ccc(S(=O)(=O)NCc2ccco2)cc1Cl | 94.5% (inactive)
CCN(CC)C(=O)N1CC(C)CC(C)C1 (stereo not drawn) | 95.2% (inactive)
CC1CCCCN1S(=O)(=O)CCNC(=O)c1ccccc1 (stereo not drawn) | 89.1% (inactive)
O=S(=O)(NCCN1CCOCC1)c1ccc(I)cc1 | 94.4% (inactive)
COC(=O)CSc1nnc2c3ccccc3n(CCc3ccccc3)c2n1 | 104% (inactive)
COc1ccc(C(=O)NCCc2cc3c(OC)ccc(OC)c3[nH]c2=O)cc1 | 97.1% (inactive)
O=C(CC(C(=O)O)n1cccn1)c1ccc(Br)cc1 (stereo not drawn) | 98.3% (inactive)
C[C@H](N[C@@H](CCc1ccccc1)C(=O)O)C(=O)N1Cc2ccccc2C[C@H]1C(=O)O | 100% (inactive)
CSC(=S)Nc1ccc(C)cc1 | 92% (inactive)
COC(=O)C1CC2=CC(=O)CCC2(C)C2C(O)CC3(C)C(CCC34CCC(=O)O4)C12 (stereo not drawn) | 103% (inactive)
C=CCN(CC=C)C(=O)c1ccc(N2C(=O)CCC2=O)cc1 | 95.1% (inactive)
FC(F)(F)COc1ccc(-c2n[nH]c(=S)o2)cn1 | 92.8% (inactive)
COc1cc(/C=C2/C(=N)N3N=C(c4ccccc4C)SC3=NC2=O)ccc1OC(=O)c1ccco1 | 91.3% (inactive)
COc1ccc(NC(=O)COc2cccc3c2CCN(C)C3=O)cc1 | 90.3% (inactive)
Nc1nonc1C(=NCc1ccccc1)NO | 96.3% (inactive)
O=C(OCCO)c1cc(Cl)c(C(=O)OCCO)cc1Cl | 104% (inactive)
CSc1n[nH]c(N)c1-c1ccccn1 | 93.7% (inactive)
Cc1c(C(=O)NCCN2CCOCC2)sc2nc(-c3ccc(F)cc3)cn12 | 97% (inactive)
CC1=Nc2c(ccc3cccnc23)C1(C)C | 45.3% (active)
C/C(=N\NC1=NCCCCC1)c1ccccc1 | 95.3% (inactive)
CC(C)(O)C(/C=C/c1ccccc1)=N/NC(N)=O | 96.4% (inactive)
